Results from PubChem BioAssay AID1490 (National Center for Advancing Translational Sciences (NCATS), 2009).
Among all 310,000 compounds or so, about 11,000 (3.5%) were called active. Another 4% or so got no clear call; they are omitted. This is one part of a sample in which actives are shown more often than they occur. The call rests on the fitted dose curve; in most records, active means well fitted inhibition curve with a large enough effect; inconclusive means small, poorly fitted or top-dose-only effect, or another doubt; inactive means no such curve, though single readings can be large or run the other way.

Biological target: 4'-phosphopantetheinyl transferase ffp (Bacillus subtilis) (UniProt Q9F4F7)
Assay: qHTS Assay for Inhibitors of Bacillus subtilis Sfp phosphopantetheinyl transferase (PPTase);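 further: the enzyme is Sfp with the accession as filed and its product quenches rhodamine fluorescence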;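 on largest response in the series, negative = inhibition: 0% = enzyme reaction without inhibitor and -100% = no enzyme wells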
Settings: Biochemical Sfp PPTase activity
In short: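 Sfp 15 nM + cpd, 15 min RT; start w/ rhodamine-CoA 5 uM, BHQ-2-YbbR 12.5 uM (final); 50 mM Hepes pH 7.6, 10 mM MgCl2, 0.01% NP-40, 0.01% BSA; read 525/598 nm at 0 and 30 min.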
Potency means the concentration at half of the fitted maximal effect.

Q: With `Cc1cc2[nH]ncc2cc1NC(=S)NC(=O)c1ccccc1` as the compound, how does the largest response in the series, negative = inhibition read?
A: 1.08% (inactive)

Q: With `COc1ccccc1C(=O)N/C(=C/c1ccco1)C(=O)Nc1ccc(C(=O)O)cc1` as the compound, how does the Potency read?
A: 50.1 µM (active)

Q: Which largest response in the series, negative = inhibition does the source give for `CCOC(=O)C1=C(C)NC(=O)N(C(C)=O)C1c1ccc(Cl)cc1` (stereo unspecified) here?
A: 19% (inactive)

Q: With `c1ccc(-c2cc(-c3nnc4sc(-c5ccccn5)nn34)[nH]n2)cc1` as the compound, how does the largest response in the series, negative = inhibition read?
A: 0.622% (inactive)

Q: For `COc1ccc(C(=O)NC2CC(C)(C)NC(C)(C)C2)cc1OC`, which largest response in the series, negative = inhibition is on record?
A: 0.887% (inactive)

Q: With `N#Cc1cccc(NC(=O)CN2CCCCCC2)c1` as the compound, how does the largest response in the series, negative = inhibition read?
A: 7.01% (inactive)

Q: `COC(=O)c1ccc(/C=N/N2C(C)CCCC2C)cc1` (stereo unspecified) was tested. Which largest response in the series, negative = inhibition did it give?
A: 13.3% (inactive)

Q: For `COC(=O)C1=CN(c2ccc(F)c(F)c2)C=C(C(=O)OC)C1c1ccc([N+](=O)[O-])cc1`, which largest response in the series, negative = inhibition is on record?
A: -0.236% (inactive)

Q: Which largest response in the series, negative = inhibition does the source give for `CC(C)(C)C(=O)/C(C#N)=C/c1ccc(O)cc1` here?
A: 8.9% (inactive)

Q: `CCCN1CC=C2C(C#N)=C(N)C(C#N)(C#N)C(c3cc(OC)ccc3OC)C2C1` (stereo unspecified) was tested. Which largest response in the series, negative = inhibition did it give?
A: -12.4% (inactive)

Q: How did the largest response in the series, negative = inhibition turn out when `CCOC(=O)Cc1csc(NC(=O)CSc2ccc(Br)cc2)n1` was run?
A: 11.6% (inactive)

Q: For `Cc1ccc(S/C(=N\S(=O)(=O)c2ccc(Cl)cc2)c2ccccc2)cc1`, which Potency is on record?
A: 56.2 µM (active)

Q: How did the largest response in the series, negative = inhibition turn out when `CN(CC(=O)Nc1ccc(Cl)cc1)C(=O)CNC(=O)c1ccc2ccccc2c1` was run?
A: 1.11% (inactive)

Q: With `COc1ccc(-c2nc(SCC(=O)N3CCOCC3)n[nH]2)cc1` as the compound, how does the largest response in the series, negative = inhibition read?
A: 18.2% (inactive)

Q: For `O=C(O)c1ccc(/C=C2\SC(=S)N(NC(=O)c3ccc(Br)cc3)C2=O)cc1`, which largest response in the series, negative = inhibition is on record?
A: -5.87% (inactive)

Q: `COc1ccc(-n2ncc3c2CC(C)(C)CC3NC(=O)CCc2c(C)nn(C)c2C)cc1` (stereo unspecified) was tested. Which largest response in the series, negative = inhibition did it give?
A: 11.2% (inactive)

Q: With `CN(C(=O)c1cccc([N+](=O)[O-])c1)c1ccccc1C(=O)NCc1ccccc1` as the compound, how does the largest response in the series, negative = inhibition read?
A: 15.3% (inactive)

Q: For `O=c1[nH]c2c(c(=O)n1Cc1ccccc1)CCC2`, which largest response in the series, negative = inhibition is on record?
A: 4.99% (inactive)

Q: For `O=C(NCc1cc(F)cc(C(F)(F)F)c1)C1CCC(=O)N(C2CCCC2)C1` (stereo unspecified), which largest response in the series, negative = inhibition is on record?
A: 6.77% (inactive)

Q: How did the largest response in the series, negative = inhibition turn out when `COc1ccccc1N1CCN(C(=O)c2cc(=O)c3cc(C)ccc3o2)CC1` was run?
A: -2.28% (inactive)

Q: `COC(=O)[C@@]1(Cc2ccccc2)[C@H]2c3cc(C(=O)N4CCCC4)n(Cc4ccc(C)o4)c3C[C@H]2CN1C(=O)c1ccccc1` was tested. Which Potency did it give?
A: 56.2 µM (active)

Q: `CCOc1ccc(N2C(=O)/C(=C/c3ccc(C)o3)N(C)C2=S)cc1` was tested. Which Potency did it give?
A: 3.98 µM (active)

Q: `CC(C)(C)OC(=O)N1CCC(C(=O)NNC(=O)c2ccc(Cl)cc2Cl)CC1` was tested. Which largest response in the series, negative = inhibition did it give?
A: 5.93% (inactive)

Q: `O=[N+]([O-])c1cc(Cl)cc(/C=N/NC(=S)Nc2cc(S(=O)(=O)N3CCOCC3)ccc2Cl)c1O` was tested. Which Potency did it give?
A: 56.2 µM (active)

Q: For `O=C(Nc1ccccc1C(=O)Nc1ccncc1)c1ccc([N+](=O)[O-])cc1`, which largest response in the series, negative = inhibition is on record?
A: 4.06% (inactive)

Q: For `CCN1C(=O)/C(=c2\s/c(=C3\Sc4ccccc4N3C)c(=O)n2C)N(C)C1=S`, which largest response in the series, negative = inhibition is on record?
A: 1.11% (inactive)
